Test results as given in PubChem BioAssay.
Values without a mark were called inactive. How the calls were made is not given here.

The compounds below were run against Botulinum neurotoxin type A (Clostridium botulinum) (UniProt P0DPI0) (assay: BoNT/A light chain protease inhibitors, biochemical, multiplex microsphere flow cytometry, validation set (AID 588460)). Conditions: at 10 µM, hits give high values.
Botulinum neurotoxin type A (Clostridium botulinum), sequence (P0DPI0 whole entry, looked up): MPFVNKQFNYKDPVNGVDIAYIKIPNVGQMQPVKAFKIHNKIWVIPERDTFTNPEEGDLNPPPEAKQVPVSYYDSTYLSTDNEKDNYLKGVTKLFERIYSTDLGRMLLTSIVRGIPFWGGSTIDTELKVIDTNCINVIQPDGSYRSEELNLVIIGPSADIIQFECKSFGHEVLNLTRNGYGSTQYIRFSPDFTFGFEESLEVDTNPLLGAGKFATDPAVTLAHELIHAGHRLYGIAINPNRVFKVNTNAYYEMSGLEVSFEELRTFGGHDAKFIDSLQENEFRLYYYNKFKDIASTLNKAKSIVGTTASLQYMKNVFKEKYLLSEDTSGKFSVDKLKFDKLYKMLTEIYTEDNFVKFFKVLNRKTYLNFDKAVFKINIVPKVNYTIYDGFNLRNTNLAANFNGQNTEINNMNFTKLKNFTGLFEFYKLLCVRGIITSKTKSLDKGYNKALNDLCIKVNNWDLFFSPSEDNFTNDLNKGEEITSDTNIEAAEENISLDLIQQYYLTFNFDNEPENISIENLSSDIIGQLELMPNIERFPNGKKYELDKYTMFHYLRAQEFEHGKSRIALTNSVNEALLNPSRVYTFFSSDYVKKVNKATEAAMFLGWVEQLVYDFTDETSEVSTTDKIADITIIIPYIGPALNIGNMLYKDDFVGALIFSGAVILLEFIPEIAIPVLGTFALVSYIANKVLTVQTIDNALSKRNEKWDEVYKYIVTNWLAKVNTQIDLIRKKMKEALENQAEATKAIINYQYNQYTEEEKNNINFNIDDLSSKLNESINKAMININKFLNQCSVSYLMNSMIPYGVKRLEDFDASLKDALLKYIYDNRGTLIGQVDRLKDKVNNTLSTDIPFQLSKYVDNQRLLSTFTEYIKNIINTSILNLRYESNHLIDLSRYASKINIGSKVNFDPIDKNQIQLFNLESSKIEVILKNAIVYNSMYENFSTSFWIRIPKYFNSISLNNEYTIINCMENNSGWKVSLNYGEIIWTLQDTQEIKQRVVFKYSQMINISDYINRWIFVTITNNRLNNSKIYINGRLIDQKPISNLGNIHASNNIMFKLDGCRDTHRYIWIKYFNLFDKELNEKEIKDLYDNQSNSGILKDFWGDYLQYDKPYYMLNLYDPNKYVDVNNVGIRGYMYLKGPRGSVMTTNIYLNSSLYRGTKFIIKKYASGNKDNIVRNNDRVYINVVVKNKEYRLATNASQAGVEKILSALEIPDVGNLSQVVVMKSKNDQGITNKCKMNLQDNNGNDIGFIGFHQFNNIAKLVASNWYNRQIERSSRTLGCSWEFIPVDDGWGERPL

**Q.** With CC1CCCC(C)N1NC(=O)c1ccc(Cl)c(S(N)(=O)=O)c1 (configuration not stated) as the compound, how does the inhibition read?
**A.** The inhibition was 0.8%.

**Q.** CC(=O)CCc1oc2ccccc2c1-c1ccccc1 was tested. Which inhibition did it give?
**A.** The inhibition was -1.4%.

**Q.** Which inhibition does the source give for C=C(C)COc1ccc(-c2nc(N)ncc2-c2ccc(OC)cc2)c(O)c1 here?
**A.** The inhibition was 1.4%.

**Q.** With CC(C)C[C@H](NC(=O)NC(C)C)C(=O)O as the compound, how does the inhibition read?
**A.** The inhibition was 0%.

**Q.** Which inhibition does the source give for NC(=O)c1ncn([C@@H]2O[C@H](CO)[C@@H](O)[C@H]2O)c1O here?
**A.** Its inhibition is -1.9%.

**Q.** How did the inhibition turn out when O=C(O)c1cccnc1 was run?
**A.** Its inhibition is 2%.

**Q.** How did the inhibition turn out when CN(C)CCC(c1ccccc1)c1ccccn1 (configuration not stated) was run?
**A.** The inhibition was -0.2%.

**Q.** How did the inhibition turn out when O=c1cc(-c2ccc3c(c2)OCCO3)oc2ccc(Cl)cc12 was run?
**A.** The inhibition was -0.6%.

**Q.** COc1ccc2cc(C3(C)NC(=O)NC3=O)ccc2c1 (configuration not stated) was tested. Which inhibition did it give?
**A.** Its inhibition is -0.4%.

**Q.** Which inhibition does the source give for Cn1cc(CN(CCO)Cc2cccs2)c(-c2cccc(Cl)c2)n1 here?
**A.** Its inhibition is 1.3%.

**Q.** Which inhibition does the source give for O=C(N/N=C/c1ccc([N+](=O)[O-])o1)c1ccc(O)cc1 here?
**A.** The inhibition was -3.9%.

**Q.** Which inhibition does the source give for CN(C)CCOC(c1ccccc1)c1ccccc1 (tested in a mixture with another compound) here?
**A.** Its inhibition is -2.5%.

**Q.** How did the inhibition turn out when CC(C)c1ccc2[nH]c3c(c2c1)CCCC3=O was run?
**A.** The inhibition was -0.8%.

**Q.** With O=C(CCc1c[nH]c2ccccc12)NCc1ccco1 as the compound, how does the inhibition read?
**A.** Its inhibition is 0.2%.

**Q.** Which inhibition does the source give for COCCCN1C(=O)C(=O)/C(=C(/O)c2ccc3c(c2)CC(C)O3)C1c1cccnc1 (configuration not stated) here?
**A.** The inhibition was -2.1%.

**Q.** COC(=O)c1ccc2c(c1)C(=O)/C(=C/c1ccc(O)cc1)O2 was tested. Which inhibition did it give?
**A.** The inhibition was 0.7%.

**Q.** How did the inhibition turn out when N=C1C(c2ccccc2)=C(O)CN1CCCO was run?
**A.** The inhibition was -1.3%.
